Assays:
Experiment in all cases: growth AUC relative to DMSO control (median of replicates) (fraction); higher = more growth (less inhibition), active = hit call of the paper
Conditions in all cases: 20 µM; 24 h;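 active = AUC reduced over 20% with Padj below 0.05 in at least 2 of 3 replicates; inactive = otherwise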
Akkermansia muciniphila = test system: Akkermansia muciniphila
In short: (§1)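 Gut bacterial monocultures were grown anaerobically at 37 °C in mGAM from a starting OD600 of 0.05 with 20 µM compound (1% DMSO), in round-bottom 96-well plates under pierced gas-permeable seals, and OD600 was read hourly for 24 h. With the minimum OD set to 0, area under the growth curve was normalised to the plate median of solvent-only wells, or to row and column medians on the industrial chemical plate. Each value is the median of three biological replicates grown on separate days.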

Bacteroides caccae = test system: Bacteroides caccae
In short: as §1

Bacteroides clarus = test system: Bacteroides clarus
In short: as §1

Bacteroides dorei = test system: Bacteroides dorei
In short: as §1

Bacteroides stercoris = test system: Bacteroides stercoris
In short: as §1

[1] = test system: Bacteroides thetaiotaomicron
In short: as §1

Bacteroides uniformis = test system: Bacteroides uniformis
In short: as §1

[2] = test system: Bifidobacterium longum subsp. longum
In short: as §1

Clostridium difficile = test system: Clostridium difficile
In short: as §1

Collinsella aerofaciens = test system: Collinsella aerofaciens
In short: as §1

Measured: growth AUC

CC(C)c1cccc2c(=O)c3ccccc3sc12
inactive: Akkermansia muciniphila 1.1 | Bacteroides caccae 0.922 | Bacteroides clarus 1.03 | Bacteroides dorei 0.913 | Bacteroides stercoris 1.21 | [1] 0.963 | Bacteroides uniformis 0.995 | [2] 1.06 | Clostridium difficile 0.895 | Collinsella aerofaciens 0.95

CC(=O)CC(c1ccccc1)c1c(O)c2ccccc2oc1=O (stereo not given)
inactive: Akkermansia muciniphila 0.913 | Bacteroides caccae 1.01 | Bacteroides clarus 0.93 | Bacteroides dorei 1.02 | Bacteroides stercoris 0.965 | [1] 0.952 | Bacteroides uniformis 0.952 | [2] 1 | Clostridium difficile 0.998 | Collinsella aerofaciens 0.966

COc1ccc(Cl)c(Cl)c1Cl
inactive: Akkermansia muciniphila 0.963 | Bacteroides caccae 1.03 | Bacteroides clarus 1.01 | Bacteroides dorei 1.02 | Bacteroides stercoris 0.971 | [1] 0.991 | Bacteroides uniformis 1 | [2] 0.986 | Clostridium difficile 0.964 | Collinsella aerofaciens 1.01

CCCNCCOc1c(Cl)cc(Cl)cc1Cl
inactive: Akkermansia muciniphila 0.946 | Bacteroides caccae 0.972 | Bacteroides clarus 0.979 | Bacteroides dorei 0.985 | Bacteroides stercoris 0.898 | [1] 0.979 | Bacteroides uniformis 1 | [2] 0.918 | Clostridium difficile 0.973 | Collinsella aerofaciens 0.98

CC1=C(C(=O)Nc2ccccc2)CCCO1
inactive: Akkermansia muciniphila 0.955 | Bacteroides caccae 0.992 | Bacteroides clarus 1.01 | Bacteroides dorei 1.01 | Bacteroides stercoris 0.951 | [1] 0.99 | Bacteroides uniformis 1.06 | [2] 1.15 | Clostridium difficile 1.01 | Collinsella aerofaciens 1.01

CNc1nc(NC(C)C)nc(SC)n1
inactive: Akkermansia muciniphila 0.806 | Bacteroides caccae 1.04 | Bacteroides clarus 0.972 | Bacteroides dorei 0.989 | Bacteroides stercoris 0.913 | [1] 1.01 | Bacteroides uniformis 0.957 | [2] 0.862 | Clostridium difficile 1.01 | Collinsella aerofaciens 0.986

CC(C)(C)Nc1nc(N)nc(Cl)n1
inactive: Akkermansia muciniphila 1.06 | Bacteroides caccae 0.991 | Bacteroides clarus 0.997 | Bacteroides dorei 0.993 | Bacteroides stercoris 0.991 | [1] 0.979 | Bacteroides uniformis 0.962 | [2] 0.982 | Clostridium difficile 0.997 | Collinsella aerofaciens 0.998

COc1cc(OC)nc(NC(=O)NS(=O)(=O)c2c(Cl)nc3ccccn23)n1
inactive: Akkermansia muciniphila 1.06 | Bacteroides caccae 1.02 | Bacteroides clarus 1 | Bacteroides dorei 1.02 | Bacteroides stercoris 1.1 | [1] 1 | Bacteroides uniformis 1.02 | [2] 1.02 | Clostridium difficile 1 | Collinsella aerofaciens 1.03

CCOCCOC(=O)C(C)Oc1ccc(Oc2ncc(C(F)(F)F)cc2Cl)cc1 (stereo not given)
inactive: Akkermansia muciniphila 1.02 | Bacteroides caccae 0.955 | Bacteroides clarus 0.968 | Bacteroides dorei 0.948 | Bacteroides stercoris 0.903 | [1] 0.998 | Bacteroides uniformis 0.903 | [2] 1.01 | Clostridium difficile 1.01 | Collinsella aerofaciens 1.03

Cc1nc(C(F)(F)F)c(C(=O)Nc2c(Br)cc(OC(F)(F)F)cc2Br)s1
inactive: Akkermansia muciniphila 1.05 | Bacteroides caccae 0.984 | Bacteroides clarus 0.98 | Bacteroides dorei 0.946 | Bacteroides stercoris 1.06 | [1] 0.945 | Bacteroides uniformis 0.986 | [2] 1 | Clostridium difficile 1.03 | Collinsella aerofaciens 1.01

CCNc1nc(N)nc(Cl)n1
inactive: Akkermansia muciniphila 0.954 | Bacteroides caccae 1.01 | Bacteroides clarus 1.02 | Bacteroides dorei 1.01 | Bacteroides stercoris 1.12 | [1] 1.03 | Bacteroides uniformis 1.02 | [2] 1 | Clostridium difficile 1.03 | Collinsella aerofaciens 0.996

CC(C)C(O)(c1ccc(OC(F)(F)F)cc1)c1cncnc1 (stereo not given)
inactive: Akkermansia muciniphila 0.853 | Bacteroides caccae 1 | Bacteroides clarus 0.938 | Bacteroides dorei 0.991 | Bacteroides stercoris 1.22 | [1] 0.939 | Bacteroides uniformis 0.972 | [2] 1.03 | Clostridium difficile 0.985 | Collinsella aerofaciens 1.03

COC(=O)c1ccc(CNS(C)(=O)=O)cc1S(=O)(=O)NC(=O)Nc1nc(OC)cc(OC)n1
inactive: Akkermansia muciniphila 0.864 | Bacteroides caccae 0.988 | Bacteroides clarus 1.02 | Bacteroides dorei 1.01 | Bacteroides stercoris 0.871 | [1] 0.991 | Bacteroides uniformis 1.01 | [2] 0.917 | Clostridium difficile 1.02 | Collinsella aerofaciens 1.01

O=C(NC(=O)c1c(F)cccc1F)Nc1cc(C(F)(F)F)cc(C(F)(F)F)c1Cl
inactive: Akkermansia muciniphila 0.695 | Bacteroides caccae 0.852 | Bacteroides clarus 0.867 | Bacteroides dorei 0.982 | Bacteroides stercoris 0.849 | [1] 0.96 | Bacteroides uniformis 0.96 | [2] 0.819 | Clostridium difficile 1.02 | Collinsella aerofaciens 1.02

CCc1nc2ncnn2c(N)c1CCCC(=O)O.Cl
inactive: Akkermansia muciniphila 1.12 | Bacteroides caccae 0.907 | Bacteroides clarus 1.03 | Bacteroides dorei 1 | Bacteroides stercoris 1.14 | [1] 0.985 | Bacteroides uniformis 1.02 | [2] 1.01 | Clostridium difficile 1.04 | Collinsella aerofaciens 1

CCCCN(C)C(=O)Nc1ccc(Cl)c(Cl)c1
inactive: Akkermansia muciniphila 0.739 | Bacteroides caccae 0.886 | Bacteroides clarus 0.952 | Bacteroides dorei 0.97 | Bacteroides stercoris 1.16 | [1] 0.899 | Bacteroides uniformis 0.864 | [2] 0.951 | Clostridium difficile 0.943 | Collinsella aerofaciens 1

Cc1ccc(C)c(O)c1
inactive: Akkermansia muciniphila 0.958 | Bacteroides caccae 1.02 | Bacteroides clarus 0.98 | Bacteroides dorei 1 | Bacteroides stercoris 0.996 | [1] 1 | Bacteroides uniformis 1.01 | [2] 1.05 | Clostridium difficile 1.01 | Collinsella aerofaciens 1.01

O=C(O)COc1ccc(Cl)c2cccnc12
inactive: Akkermansia muciniphila 0.981 | Bacteroides caccae 1.03 | Bacteroides clarus 1.03 | Bacteroides dorei 0.976 | Bacteroides stercoris 1.14 | [1] 0.997 | Bacteroides uniformis 1 | [2] 0.99 | Clostridium difficile 0.954 | Collinsella aerofaciens 1.02

CC1(C)C(=O)Oc2ccc(OS(C)(=O)=O)cc21
inactive: Akkermansia muciniphila 1.03 | Bacteroides caccae 1.05 | Bacteroides clarus 0.993 | Bacteroides dorei 1.02 | Bacteroides stercoris 1.06 | [1] 0.988 | Bacteroides uniformis 0.986 | [2] 0.988 | Clostridium difficile 0.99 | Collinsella aerofaciens 0.997

Br[C@@H]1CC[C@H](Br)[C@H](Br)CC[C@@H](Br)[C@@H](Br)CC[C@H]1Br
inactive: Akkermansia muciniphila 1 | Bacteroides caccae 1.01 | Bacteroides clarus 0.901 | Bacteroides dorei 0.999 | [1] 1.01 | Bacteroides uniformis 1.01 | [2] 0.919 | Clostridium difficile 1.02 | Collinsella aerofaciens 1
active: Bacteroides stercoris 0.528

O=c1oc(-c2ccccc2)nc2ccccc12
inactive: Akkermansia muciniphila 0.96 | Bacteroides caccae 1.01 | Bacteroides clarus 0.984 | Bacteroides dorei 0.979 | Bacteroides stercoris 0.955 | [1] 0.966 | Bacteroides uniformis 0.971 | [2] 0.947 | Clostridium difficile 0.994 | Collinsella aerofaciens 0.976

CCCCCCC(C)OC(=O)C(C)Oc1ccc(Cl)cc1C (stereo not given)
inactive: Akkermansia muciniphila 0.913 | Bacteroides caccae 0.996 | Bacteroides clarus 0.973 | Bacteroides dorei 0.983 | Bacteroides stercoris 0.983 | [1] 1 | Bacteroides uniformis 1.02 | [2] 0.848 | Clostridium difficile 1.01 | Collinsella aerofaciens 0.968

NS(=O)(=O)[O-].[NH4+]
inactive: Akkermansia muciniphila 1.11 | Bacteroides caccae 1.01 | Bacteroides clarus 1.03 | Bacteroides dorei 1.02 | Bacteroides stercoris 1.05 | [1] 1.02 | Bacteroides uniformis 1.05 | [2] 1.06 | Clostridium difficile 1.05 | Collinsella aerofaciens 0.998

CC(=O)Oc1c(Cl)c(Cl)c(Cl)c(Cl)c1Cl
inactive: Akkermansia muciniphila 0.861 | [2] 0.942 | Collinsella aerofaciens 0.937
active: Bacteroides caccae 0.559 | Bacteroides clarus 0.585 | Bacteroides dorei 0.66 | Bacteroides stercoris 0.448 | [1] 0.565 | Bacteroides uniformis 0.52 | Clostridium difficile 0.784

CN(C)C(=O)Nc1ccc(Oc2ccc(Cl)cc2)cc1
inactive: Akkermansia muciniphila 0.943 | Bacteroides caccae 0.863 | Bacteroides clarus 0.948 | Bacteroides dorei 0.871 | Bacteroides stercoris 0.819 | [1] 0.92 | Bacteroides uniformis 1.02 | [2] 0.991 | Clostridium difficile 0.96 | Collinsella aerofaciens 0.924

Oc1ccc2nc(-c3cscn3)[nH]c2c1
inactive: Akkermansia muciniphila 0.877 | Bacteroides caccae 1.07 | Bacteroides clarus 0.955 | Bacteroides dorei 0.997 | Bacteroides stercoris 0.98 | [1] 0.985 | Bacteroides uniformis 0.982 | [2] 1.01 | Clostridium difficile 0.988 | Collinsella aerofaciens 1.01

Nc1ccc(S(=O)(=O)Nc2cnc3ccccc3n2)cc1
inactive: Akkermansia muciniphila 0.923 | Bacteroides caccae 1.01 | Bacteroides clarus 0.99 | Bacteroides dorei 1.02 | Bacteroides stercoris 1.01 | [1] 0.946 | Bacteroides uniformis 0.984 | [2] 1.12 | Clostridium difficile 0.975 | Collinsella aerofaciens 0.982

Source: the supplement of paper PMC12669032
